Experimental data taken from PubChem BioAssay (NCATS).
Where “and” joins values, the source holds several entries; their conditions need not be identical. Identical values can stand only once. Results filed as inconclusive are left out. Calls of active or inactive are those of the source. The call rests on the fitted dose curve; in most records, active means well fitted inhibition curve with a large enough effect; inconclusive means small, poorly fitted or top-dose-only effect; inactive means flat fitted curve, though single readings scatter.

Experiments:
[1] = tested on: SC27B; assay: qHTS profiling for inhibitors of Plasmodium falciparum proliferation (AID 504749);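 further: 0% = DMSO vehicle and full inhibition = artemisinin control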; conditions: P. falciparum in erythrocytes, SYBR Green DNA, 72 h; series mostly up to 28.7 µM
How it was run: (§1)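 Three-day growth assay of blood-stage parasites in erythrocytes (0.3% parasitemia, 2.5% hematocrit) at 37 C, 5% CO2, quantified by SYBR Green DNA staining after overnight detergent lysis.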

[2] = tested on: TAB109; assay: as above; conditions: P. falciparum in erythrocytes, SYBR Green DNA, 72 h; series mostly up to 28.7 µM
How it was run: as §1

[3] = tested on: TAB113; assay: as above; conditions: P. falciparum in erythrocytes, SYBR Green DNA, 72 h; series mostly up to 28.7 µM
How it was run: as §1

[4] = tested on: TAB165; assay: as above; conditions: P. falciparum in erythrocytes, SYBR Green DNA, 72 h; series mostly up to 28.7 µM
How it was run: as §1

[5] = tested on: W2; assay: as above; conditions: P. falciparum in erythrocytes, SYBR Green DNA, 72 h; series mostly up to 28.7 µM
How it was run: as §1

[6] = tested on: CRL-7250; assay: Cytotoxic Profiling of Annotated Libraries Using Quantitative High-Throughput Screening (AID 1296008); conditions: Five cell lines viability, CellTiter-Glo ATP luminescence, 48-72 h; max response: stronger effect = lower value; on max response: on the % scale 0 is the no-effect control and ±100 the full control effect
How it was run: (§2)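 Cytotoxicity was measured as CellTiter-Glo ATP luminescence, read after 10 min at room temperature. Compound treatment of the cells lasted 48 or 72 hr at 37 degrees Celsius in a qHTS format.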

[7] = tested on: HaCat; assay: as above; conditions: Five cell lines viability, CellTiter-Glo ATP luminescence, 48-72 h; max response: stronger effect = lower value
How it was run: as §2

[8] = tested on: KB-3-1; assay: as above; conditions: Five cell lines viability, CellTiter-Glo ATP luminescence, 48-72 h; max response: stronger effect = lower value
How it was run: as §2

[9] = tested on: NIH3T3; assay: as above; conditions: Five cell lines viability, CellTiter-Glo ATP luminescence, 48-72 h; max response: stronger effect = lower value
How it was run: as §2

[10] = tested on: HACAT; assay: qHTS assay to identify novel small-molecules to repurpose for Merkel cell carcinoma treatment (AID 1296009); conditions: MCC and control cell lines, CellTiter-Glo viability, 72 h; at 44.8 µM (top of the series) unless noted
How it was run: (§3)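 After compound transfer in DMSO, plates were kept 72 hr at 37 degree celsius. Luminescent ATP signal from CellTiter-Glo served as viability measure, normalized against DMSO and no-cell controls.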

[11] = tested on: HEK293T; assay: as above; conditions: MCC and control cell lines, CellTiter-Glo viability, 72 h; at 44.8 µM (top of the series) unless noted
How it was run: as §3

[12] = tested on: MCC-13; assay: as above; conditions: MCC and control cell lines, CellTiter-Glo viability, 72 h; series mostly up to 46 µM
How it was run: as §3

[13] = tested on: MCC-26; assay: as above; conditions: MCC and control cell lines, CellTiter-Glo viability, 72 h; series mostly up to 46 µM
How it was run: as §3

[14] = tested on: MKL-1; assay: as above; conditions: MCC and control cell lines, CellTiter-Glo viability, 72 h; series mostly up to 46 µM
How it was run: as §3

[15] = tested on: MKL-2; assay: as above; conditions: MCC and control cell lines, CellTiter-Glo viability, 72 h; series mostly up to 46 µM
How it was run: as §3

[16] = tested on: UISO; assay: as above; conditions: MCC and control cell lines, CellTiter-Glo viability, 72 h; series mostly up to 46 µM
How it was run: as §3

[17] = tested on: WaGa; assay: as above; conditions: MCC and control cell lines, CellTiter-Glo viability, 72 h; series mostly up to 46 µM
How it was run: as §3

[18] = tested on: CRL-7250; assay: as above; conditions: MCC and control cell lines, CellTiter-Glo viability, 72 h; at 44.8 µM (top of the series) unless noted
How it was run: as §3

[19] = tested on: HEK293; assay: Cytotoxic Profiling of Annotated Libraries Using Quantitative High-Throughput Screening (AID 1296008); conditions: Five cell lines viability, CellTiter-Glo ATP luminescence, 48-72 h; max response: stronger effect = lower value; on max response: on the % scale 0 is the no-effect control and ±100 the full control effect
How it was run: as §2

[20] = tested on: NIH3T3; assay: qHTS assay to identify novel small-molecules to repurpose for Merkel cell carcinoma treatment (AID 1296009); conditions: MCC and control cell lines, CellTiter-Glo viability, 72 h; at 44.8 µM (top of the series) unless noted
How it was run: as §3
Further: nearly all actives have a fitted effect of over 60% in size.

CC(C)c1cccc(C(C)C)c1O
inactive: Potency [1] | Potency [2] | Potency [3] | Potency [4] | Potency [5] | max response [6] -8.58% and -1.5% | outcome [7] | max response [8] 9.44% | max response [9] 0.687% | outcome [10] | outcome [11] | outcome [12] | Potency [13] | Potency [14] | Potency [15] | Potency [16] | Potency [17]

NC(=O)c1cc([N+](=O)[O-])cc([N+](=O)[O-])c1
inactive: Potency [1] | Potency [2] | Potency [3] | Potency [4] | outcome [6] | max response [7] 3.87% | max response [8] -1.64% | max response [9] 4.48% | outcome [18] | outcome [12] | Potency [13] | Potency [14] | Potency [15] | Potency [16] | Potency [17]

COc1ccc2c(c1OC)C(=O)O[C@H]2[C@@H]1c2cc3c(cc2CCN1C)OCO3
inactive: max response [6] 0.738% | max response [19] -2.03% | max response [7] -4.43% | max response [8] 3.84% | outcome [12] | Potency [13] | Potency [14] | Potency [15] | Potency [16] | Potency [17]

C[C@H]1[C@@H]2Cc3ccc(O)cc3[C@@]1(C)CCN2C
inactive: max response [6] -7.45% | max response [19] -19.5% | max response [8] -22% | outcome [9] | outcome [12] | Potency [13] | Potency [14] | Potency [15] | outcome [20] inactive [at 231 µM] | Potency [16] | Potency [17]

COP(=S)(OC)Oc1ccc(S(=O)(=O)N(C)C)cc1
inactive: Potency [1] | Potency [2] | Potency [3] | Potency [4] | Potency [5] | max response [6] 4.64% | max response [19] -6.52% | max response [7] -5.18% | max response [8] -10.7% | max response [9] -0.737% | outcome [12] | Potency [14] | Potency [15] | Potency [16] | Potency [17]

Clc1cccc(SC2CCNCC2)n1
inactive: Potency [1] | Potency [2] | Potency [3] | Potency [4] | Potency [5] | max response [6] -0.448% | max response [19] 1.87% | max response [7] -6.24% | max response [8] -11.2% | max response [9] 4.41% | outcome [12] | Potency [14] | Potency [15] | Potency [16] | Potency [17]

O=c1[nH]c2ccccc2n1C1CCNCC1
inactive: outcome [6] | max response [19] -4.64% | max response [7] 3.09% | outcome [9] | outcome [18] | outcome [12] | Potency [13] | Potency [14] | Potency [15] | outcome [20] | Potency [16] | Potency [17]
